# Results published in ChEMBL document CHEMBL5606460, “ASAP - DENV-2 NS2B-NS3 protease fluorescence single point” (2024).
# Screen size: about 2,000 compounds; about 110 (5.5%) showed an effect of 50% or more. Many of the other results were omitted from the sample, so strong results are more common in it than they were. Non-standard residues stand in square brackets, D forms with d. Residues, ends and D or L forms follow the SMILES beside them. Phg = N[C@H](C(=O)O)c1ccccc1; 4Amb = NCc1ccc(C(=O)O)cc1; Nle = CCCC[C@H](N)C(=O)O
# Molecular target: Genome polyprotein (dengue virus type 2) (UniProt P29990)
# [1] = Thailand/16681/1984, Concentration 25.0 uM, Number of replicates 1.0
compound,measurement,setting,value
Cn1c(C(=O)Nc2cc(Cl)cc(C(=O)NC(C)(C)CO)c2)cccc1=O,inhibition,"Thailand/16681/1984, Concentration 49.5 uM, Number of replicates 2.0, Standard deviation 0.4081268580659683 %",-0.99%
same,inhibition,"Thailand/16681/1984, Concentration 99.01 uM, Number of replicates 2.0, Standard deviation 2.113430221710736 %",-1.01%
same,inhibition,"Thailand/16681/1984, Concentration 198.0 uM, Number of replicates 2.0, Standard deviation 2.072570516879941 %",0.352%
NCc1cn(C2CCN(c3nc(-c4ccccc4)cs3)CC2)nn1,inhibition,"Thailand/16681/1984, Concentration 49.5 uM, Number of replicates 2.0, Standard deviation 0.032513427640456005 %",-4.62%
same,inhibition,"Thailand/16681/1984, Concentration 99.01 uM, Number of replicates 2.0, Standard deviation 1.6651164489567518 %",-3.29%
same,inhibition,"Thailand/16681/1984, Concentration 198.0 uM, Number of replicates 2.0, Standard deviation 1.091599962537426 %",0.094%
CC1(C)C[C@]1(CNC(=O)C1CCN(c2ccc(C=O)cc2)CC1)c1ccccc1,inhibition,[1],12.2%
O=Cc1ccc(N2CCC(C(=O)N3CCc4c(Br)cccc4C3)CC2)cc1,inhibition,[1],2.83%
Cc1cc(CO)c2cccc(Cc3cccc(NC(=O)c4nc(N)n[nH]4)c3)c2n1,inhibition,"Thailand/16681/1984, Concentration 49.95 uM, Number of replicates 2.0, Standard deviation 2.1470069511188496 %",1.75%
same,inhibition,"Thailand/16681/1984, Concentration 99.9 uM, Number of replicates 2.0, Standard deviation 2.660737289988502 %",8.09%
Cc1cc(CO)c2cccc(Cc3ccccc3NC(=O)c3nc(N)n[nH]3)c2n1,inhibition,"Thailand/16681/1984, Concentration 49.95 uM, Number of replicates 2.0, Standard deviation 1.581349166072865 %",0.804%
same,inhibition,"Thailand/16681/1984, Concentration 99.9 uM, Number of replicates 2.0, Standard deviation 1.2268610426733166 %",4.88%
Cc1cc(CO)c2cccc(NC(=O)c3nc(N)n[nH]3)c2n1,inhibition,"Thailand/16681/1984, Concentration 49.95 uM, Number of replicates 2.0, Standard deviation 1.7045480288991801 %",42.6%
same,inhibition,"Thailand/16681/1984, Concentration 99.9 uM, Number of replicates 2.0, Standard deviation 15.015963199334223 %",67.3%
O=C(NCCc1cncnc1)c1cn([C@H]2CCCNC2)nn1,inhibition,"Thailand/16681/1984, Concentration 49.5 uM, Number of replicates 2.0, Standard deviation 3.1505652659838077 %",-3.39%
same,inhibition,"Thailand/16681/1984, Concentration 99.01 uM, Number of replicates 2.0, Standard deviation 0.03260817375590849 %",-4.66%
same,inhibition,"Thailand/16681/1984, Concentration 198.0 uM, Number of replicates 2.0, Standard deviation 5.615654862136011 %",-0.277%
Clc1ccc2[nH]cc(Cc3ccc(-c4nn[nH]n4)cc3)c2c1,inhibition,"Thailand/16681/1984, Concentration 99.5 uM, Number of replicates 2.0, Standard deviation 0.137702183454793 %",89.8%
same,inhibition,"Thailand/16681/1984, Concentration 295.6 uM, Number of replicates 2.0, Standard deviation 0.013886206472581278 %",98.9%
O=C(O)[C@H](c1c[nH]c2ccccc12)N1CCC(c2cnc3ccc[nH]c2-3)CC1,inhibition,"Thailand/16681/1984, Concentration 49.5 uM, Number of replicates 2.0, Standard deviation 2.9336110336729484 %",-1.93%
same,inhibition,"Thailand/16681/1984, Concentration 99.01 uM, Number of replicates 2.0, Standard deviation 1.2688833051000123 %",-1.4%
same,inhibition,"Thailand/16681/1984, Concentration 198.0 uM, Number of replicates 2.0, Standard deviation 1.8509089452057481 %",0.519%
CCCC[C@H](NC(C)=O)C(=O)N[C@H](C(=O)NCc1ccc(CN)cc1)c1ccc(OCc2ccccc2)cc1,inhibition,"Thailand/16681/1984, Concentration 49.5 uM, Number of replicates 2.0, Standard deviation 1.556187076043376 %",-3.73%
same,inhibition,"Thailand/16681/1984, Concentration 99.01 uM, Number of replicates 2.0, Standard deviation 1.4164928639405643 %",9.94%
same,inhibition,"Thailand/16681/1984, Concentration 198.0 uM, Number of replicates 2.0, Standard deviation 0.0753329398535839 %",99.6%
CCCC[C@H](NC(C)=O)C(=O)N[C@H](C(=O)Nc1cccc(C(N)=O)c1)c1ccc(OCc2ccccc2)cc1,inhibition,"Thailand/16681/1984, Concentration 49.5 uM, Number of replicates 2.0, Standard deviation 1.3015902921422546 %",-0.513%
same,inhibition,"Thailand/16681/1984, Concentration 99.01 uM, Number of replicates 2.0, Standard deviation 0.5153915569037094 %",3.33%
same,inhibition,"Thailand/16681/1984, Concentration 198.0 uM, Number of replicates 2.0, Standard deviation 0.5711740910196359 %",8.87%
CCCC[C@H](NC(C)=O)C(=O)N[C@@H](C(=O)NCc1ccc(C(N)=O)cc1)c1ccc(OCc2ccccc2)cc1,inhibition,"Thailand/16681/1984, Concentration 49.5 uM, Number of replicates 2.0, Standard deviation 1.1393107429607887 %",-2.14%
same,inhibition,"Thailand/16681/1984, Concentration 99.01 uM, Number of replicates 2.0, Standard deviation 1.3468928227151291 %",-2.15%
same,inhibition,"Thailand/16681/1984, Concentration 198.0 uM, Number of replicates 2.0, Standard deviation 1.6817028564994563 %",-0.786%
CCCC[C@H](NC(C)=O)C(=O)N[C@H](C(=O)NCc1ccc(C(N)=O)cc1)c1ccc(OCc2ccccc2)cc1,inhibition,"Thailand/16681/1984, Concentration 49.5 uM, Number of replicates 2.0, Standard deviation 4.54767597440597 %",18.2%
same,inhibition,"Thailand/16681/1984, Concentration 99.01 uM, Number of replicates 2.0, Standard deviation 0.08657569598756192 %",99.9%
same,inhibition,"Thailand/16681/1984, Concentration 198.0 uM, Number of replicates 2.0, Standard deviation 0.08274539039489186 %",99.7%
CC(=O)N[C@H](C(=O)Nc1cccc(C(N)=O)c1)c1ccc(OCc2ccccc2)cc1,inhibition,"Thailand/16681/1984, Concentration 49.5 uM, Number of replicates 2.0, Standard deviation 1.41100239398505 %",-2.21%
same,inhibition,"Thailand/16681/1984, Concentration 99.01 uM, Number of replicates 2.0, Standard deviation 6.402498423083348 %",0.486%
same,inhibition,"Thailand/16681/1984, Concentration 198.0 uM, Number of replicates 2.0, Standard deviation 5.599350943845451 %",0.73%
CCCC[C@H](NC(C)=O)C(=O)N[C@H](C(=O)Nc1ccc(C(N)=O)cc1)c1ccc(OCc2ccccc2)cc1,inhibition,"Thailand/16681/1984, Concentration 49.5 uM, Number of replicates 2.0, Standard deviation 2.073896751762033 %",-0.623%
same,inhibition,"Thailand/16681/1984, Concentration 99.01 uM, Number of replicates 2.0, Standard deviation 0.38726109133313447 %",4.02%
same,inhibition,"Thailand/16681/1984, Concentration 198.0 uM, Number of replicates 2.0, Standard deviation 0.14852549415239058 %",23%
CCCC[C@H](NC(C)=O)C(=O)N[C@H](C(=O)NCc1ccc(C(N)=O)cc1)c1ccccc1 (Ac-[Nle]-[Phg]-[4Amb]-NH2),inhibition,"Thailand/16681/1984, Concentration 49.5 uM, Number of replicates 2.0, Standard deviation 0.4432432329236086 %",-1.46%
same,inhibition,"Thailand/16681/1984, Concentration 99.01 uM, Number of replicates 2.0, Standard deviation 0.9541533154251546 %",-0.354%
same,inhibition,"Thailand/16681/1984, Concentration 198.0 uM, Number of replicates 2.0, Standard deviation 1.9838414541082603 %",1.79%
CCCC[C@H](NC(C)=O)C(=O)N[C@H](C(=O)NCc1ccc(CN)cc1)c1ccccc1,inhibition,"Thailand/16681/1984, Concentration 49.5 uM, Number of replicates 2.0, Standard deviation 1.3580554366166637 %",0.537%
same,inhibition,"Thailand/16681/1984, Concentration 99.01 uM, Number of replicates 2.0, Standard deviation 18.440494023113153 %",14.1%
same,inhibition,"Thailand/16681/1984, Concentration 198.0 uM, Number of replicates 2.0, Standard deviation 14.8908767477505 %",56%
